Target: T1, NR2C1 355-603 Hormone_recep (domain begin residue: 355, domain end residue: 603), P13056
T1 chain: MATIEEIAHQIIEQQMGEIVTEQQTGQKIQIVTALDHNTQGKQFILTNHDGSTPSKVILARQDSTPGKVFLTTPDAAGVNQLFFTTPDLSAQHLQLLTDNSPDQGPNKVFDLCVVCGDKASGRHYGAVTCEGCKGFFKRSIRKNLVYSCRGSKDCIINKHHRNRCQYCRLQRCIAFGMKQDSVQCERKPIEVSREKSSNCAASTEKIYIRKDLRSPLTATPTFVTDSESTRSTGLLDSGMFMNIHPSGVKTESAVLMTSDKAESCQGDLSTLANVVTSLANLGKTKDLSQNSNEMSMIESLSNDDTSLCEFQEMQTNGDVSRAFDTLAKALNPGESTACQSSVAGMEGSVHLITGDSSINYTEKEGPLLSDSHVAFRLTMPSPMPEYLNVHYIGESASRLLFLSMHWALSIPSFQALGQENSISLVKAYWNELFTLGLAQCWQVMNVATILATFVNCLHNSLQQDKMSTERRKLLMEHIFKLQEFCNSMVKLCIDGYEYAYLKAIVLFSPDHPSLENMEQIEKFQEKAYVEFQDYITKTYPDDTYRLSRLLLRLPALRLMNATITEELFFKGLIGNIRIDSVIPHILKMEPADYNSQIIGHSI
Test: phage ELISA signal ratio (GST-PRM binding over GST background); higher = stronger binding of peptide-phage to the PRM
Method in brief: (§1)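 An M13 phage library with randomized hexadecapeptides on the gene-8 major coat protein, each peptide lacking cysteine and flanked by glycine, was selected for five rounds against human peptide recognition domains fused to the C-terminus of glutathione S-transferase (GST) and expressed in 96-well plates. Approximately 48 clones from rounds 4 and 5 went to phage ELISA. The reported value is the ELISA signal on the GST-domain fusion over the signal on GST alone, and positive clones were sequenced.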

| Binder | phage ELISA signal ratio |
| --- | --- |
| NQWGPYWSFSFVPMDW | 8.51 |
| MPDVPYQWVDLTEWFM | 15 |
| WGPFLSFQYAVDPTQE | 19.1 |

Target: T2, NR4A2 327-598 Hormone_recep (domain begin residue: 327, domain end residue: 598), P43354
T2 chain: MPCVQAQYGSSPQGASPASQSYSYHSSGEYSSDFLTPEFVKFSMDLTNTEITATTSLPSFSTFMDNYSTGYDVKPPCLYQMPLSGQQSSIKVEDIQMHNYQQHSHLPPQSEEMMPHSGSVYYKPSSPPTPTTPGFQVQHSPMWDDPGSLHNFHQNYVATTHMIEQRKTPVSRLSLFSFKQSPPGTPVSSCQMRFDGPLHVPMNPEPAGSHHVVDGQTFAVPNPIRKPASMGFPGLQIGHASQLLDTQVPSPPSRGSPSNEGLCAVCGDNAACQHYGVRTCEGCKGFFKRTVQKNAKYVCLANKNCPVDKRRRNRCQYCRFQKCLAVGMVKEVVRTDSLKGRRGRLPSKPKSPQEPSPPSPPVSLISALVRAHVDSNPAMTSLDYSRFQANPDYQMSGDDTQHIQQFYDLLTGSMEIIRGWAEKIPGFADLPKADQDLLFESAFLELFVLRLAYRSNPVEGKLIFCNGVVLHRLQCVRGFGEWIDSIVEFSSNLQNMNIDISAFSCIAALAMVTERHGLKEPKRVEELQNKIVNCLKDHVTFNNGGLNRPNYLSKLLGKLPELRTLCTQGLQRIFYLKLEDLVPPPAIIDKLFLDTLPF
Test: as above
Method in brief: as §1

| Binder | phage ELISA signal ratio |
| --- | --- |
| AFKQLMFHVIGEEYSV | 30.5 |
| GWSPWYEGRGVDWMTW | 5.78 |
| SHDMYEMIMWFFYQTE | 14.5 |

Target: T3, NUP98 730-880 Nucleoporin2 (domain begin residue: 730, domain end residue: 880), P52948
T3 chain: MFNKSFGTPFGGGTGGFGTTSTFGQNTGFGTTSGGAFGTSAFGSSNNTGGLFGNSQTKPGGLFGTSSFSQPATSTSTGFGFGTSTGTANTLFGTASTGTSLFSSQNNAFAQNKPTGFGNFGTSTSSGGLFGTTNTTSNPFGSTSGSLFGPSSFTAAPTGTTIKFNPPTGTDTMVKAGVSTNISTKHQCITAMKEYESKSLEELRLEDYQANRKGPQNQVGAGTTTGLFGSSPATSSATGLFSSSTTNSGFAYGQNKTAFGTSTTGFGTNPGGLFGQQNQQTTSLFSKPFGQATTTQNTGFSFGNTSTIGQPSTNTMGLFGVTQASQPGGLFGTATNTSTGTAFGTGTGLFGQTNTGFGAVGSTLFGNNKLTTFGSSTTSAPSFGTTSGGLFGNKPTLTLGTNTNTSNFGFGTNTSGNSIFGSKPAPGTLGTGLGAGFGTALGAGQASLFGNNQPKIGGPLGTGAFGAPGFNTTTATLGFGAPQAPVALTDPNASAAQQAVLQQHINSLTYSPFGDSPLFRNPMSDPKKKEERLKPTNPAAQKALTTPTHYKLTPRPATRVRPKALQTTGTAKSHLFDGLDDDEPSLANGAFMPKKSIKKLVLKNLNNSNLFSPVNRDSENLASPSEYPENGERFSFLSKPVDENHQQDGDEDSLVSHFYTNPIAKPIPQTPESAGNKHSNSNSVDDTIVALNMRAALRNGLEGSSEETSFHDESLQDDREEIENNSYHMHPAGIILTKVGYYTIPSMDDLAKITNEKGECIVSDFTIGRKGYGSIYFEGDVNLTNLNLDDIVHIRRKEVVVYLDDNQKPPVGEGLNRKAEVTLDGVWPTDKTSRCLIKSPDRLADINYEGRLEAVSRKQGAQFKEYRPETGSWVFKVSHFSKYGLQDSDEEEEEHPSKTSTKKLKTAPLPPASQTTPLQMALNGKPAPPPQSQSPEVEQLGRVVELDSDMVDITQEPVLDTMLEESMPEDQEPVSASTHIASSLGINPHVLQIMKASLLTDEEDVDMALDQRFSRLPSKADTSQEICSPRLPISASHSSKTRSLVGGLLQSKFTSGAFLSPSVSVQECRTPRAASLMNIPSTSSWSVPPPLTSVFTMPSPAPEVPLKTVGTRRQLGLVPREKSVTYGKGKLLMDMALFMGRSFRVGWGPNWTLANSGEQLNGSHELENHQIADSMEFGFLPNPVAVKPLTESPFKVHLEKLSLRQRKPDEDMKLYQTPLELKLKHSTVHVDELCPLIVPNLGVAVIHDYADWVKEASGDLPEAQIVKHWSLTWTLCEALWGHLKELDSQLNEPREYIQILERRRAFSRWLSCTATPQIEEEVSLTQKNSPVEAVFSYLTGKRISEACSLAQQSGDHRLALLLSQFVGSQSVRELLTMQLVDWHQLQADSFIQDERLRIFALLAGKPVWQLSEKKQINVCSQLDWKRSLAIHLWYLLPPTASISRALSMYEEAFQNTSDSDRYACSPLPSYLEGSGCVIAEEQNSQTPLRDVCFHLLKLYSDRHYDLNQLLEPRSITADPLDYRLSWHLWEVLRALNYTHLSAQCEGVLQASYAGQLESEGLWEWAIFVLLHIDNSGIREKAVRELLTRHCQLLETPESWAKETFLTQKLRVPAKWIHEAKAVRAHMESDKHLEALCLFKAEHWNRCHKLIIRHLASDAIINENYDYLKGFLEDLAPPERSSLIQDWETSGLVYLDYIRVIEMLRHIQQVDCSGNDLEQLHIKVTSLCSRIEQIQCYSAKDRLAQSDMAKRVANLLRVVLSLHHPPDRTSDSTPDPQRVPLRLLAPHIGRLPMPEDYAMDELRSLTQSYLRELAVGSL
Test: as above
Method in brief: as §1

| Binder | phage ELISA signal ratio |
| --- | --- |
| GYGWEELPPIMTVAPD | 23.2 |
| WFGWDAQMTEQEDELW | 5.91 |

target: NR5A2 297-541 Hormone_recep (domain begin residue: 297, domain end residue: 541), O00482; test: as above
Sequence (O00482 whole entry): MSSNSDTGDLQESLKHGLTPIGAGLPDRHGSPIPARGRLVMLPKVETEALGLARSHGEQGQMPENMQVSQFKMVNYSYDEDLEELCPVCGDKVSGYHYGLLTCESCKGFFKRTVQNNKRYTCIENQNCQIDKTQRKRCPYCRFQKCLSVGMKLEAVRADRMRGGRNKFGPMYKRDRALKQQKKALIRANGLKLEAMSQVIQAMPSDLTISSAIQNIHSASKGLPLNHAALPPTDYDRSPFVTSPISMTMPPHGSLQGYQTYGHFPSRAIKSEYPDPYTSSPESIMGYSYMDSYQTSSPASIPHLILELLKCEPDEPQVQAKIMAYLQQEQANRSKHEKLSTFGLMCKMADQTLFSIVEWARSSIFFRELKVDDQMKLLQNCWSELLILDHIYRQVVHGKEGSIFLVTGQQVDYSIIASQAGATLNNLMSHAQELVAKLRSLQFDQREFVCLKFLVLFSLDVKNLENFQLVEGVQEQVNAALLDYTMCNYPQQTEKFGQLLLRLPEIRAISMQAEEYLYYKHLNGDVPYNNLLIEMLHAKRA
Method in brief: as §1

| Binder | phage ELISA signal ratio |
| --- | --- |
| LTMAQQFPYLWSALSN | 11.2 |

Target: T4, NXT1 1-140 NTF2 (domain begin residue: 1, domain end residue: 140), Q9UKK6
T4 chain: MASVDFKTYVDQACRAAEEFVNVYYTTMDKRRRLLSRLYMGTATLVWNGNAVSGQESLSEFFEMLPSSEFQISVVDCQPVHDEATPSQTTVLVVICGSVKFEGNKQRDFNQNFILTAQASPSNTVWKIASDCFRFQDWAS
Test: as above
Method in brief: as §1

| Binder | phage ELISA signal ratio |
| --- | --- |
| MWIYNEKWDMFLPYKL | 20.3 |

Target: T5, NR1H3 204-447 Hormone_recep (domain begin residue: 204, domain end residue: 447), Q13133
T5 chain: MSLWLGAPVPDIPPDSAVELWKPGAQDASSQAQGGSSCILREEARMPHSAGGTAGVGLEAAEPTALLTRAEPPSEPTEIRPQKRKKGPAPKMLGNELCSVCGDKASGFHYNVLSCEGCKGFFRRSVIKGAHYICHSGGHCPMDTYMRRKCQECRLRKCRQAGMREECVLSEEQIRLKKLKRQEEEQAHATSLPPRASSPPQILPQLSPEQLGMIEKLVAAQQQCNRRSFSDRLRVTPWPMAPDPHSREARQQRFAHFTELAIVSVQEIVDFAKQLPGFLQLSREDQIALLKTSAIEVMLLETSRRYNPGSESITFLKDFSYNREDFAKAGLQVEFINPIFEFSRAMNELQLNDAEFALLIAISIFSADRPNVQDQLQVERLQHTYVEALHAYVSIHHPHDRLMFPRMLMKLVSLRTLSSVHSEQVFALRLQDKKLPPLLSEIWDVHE
Test: as above
Method in brief: as §1

| Binder | phage ELISA signal ratio |
| --- | --- |
| YPEIAWLQQMMQSDSR | 28.4 |
| DYPEVEWLTQQWDFWS | 17 |

target: PABPC1 544-623 PABP (domain begin residue: 544, domain end residue: 623); test: as above
Method in brief: as §1

| Binder | phage ELISA signal ratio |
| --- | --- |
| QQLADIPTYEWLQRNH | 27 |

target: NXF1 203-359 LRR_1 (domain begin residue: 203, domain end residue: 359); test: as above
Method in brief: as §1

| Binder | phage ELISA signal ratio |
| --- | --- |
| FEMLWREHMEKFDVEV | 28.4 |

From the supplement of paper PMC7724964
